Compound activity deposited in PubChem BioAssay by The Scripps Research Institute Molecular Screening Center.
UHRF1 MBD2 ctr: UHRF1 methylated DNA binding inhibitors, primary screen, counter-screen for MBD2 inhibitor project, biochemical, TR-FRET, human UHRF1, single concentration | UHRF1 binding to methylated oligo | inhibition, % at 4.4 µM | 370,000 tested, 0.75% active; in the data active means inhibition above about 21%;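 further: UHRF1 SRA domain binding a hemimethylated CpG hairpin DNA probe; 0% = median of test compound wells and 100% = reference inhibitor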
MBD2 DNA inh: inhibitors of MBD2 binding to methylated DNA, primary screen, biochemical, TR-FRET, DNA-binding domain, human; Methyl-CpG-binding domain protein 2 (Homo sapiens), Q9UBB5; MBD2 binding to methylated oligonucleotide; inhibition, % at 4.4 µM; 370,000 tested, 0.31% active; AID 686964, 2013; in the data active means inhibition above about 13%
PLCb3 inh: human PLC-beta3 inhibitors, primary screen, biochemical, fluorescence. Purified PLC-beta3, fluorogenic substrate. 370,000 tested, 0.18% active. 1-phosphatidylinositol 4,5-bisphosphate phosphodiesterase beta-3 (Homo sapiens), Q01970. inhibition, % at 12.2 µM; in the data active means inhibition above about 11%;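 further: 0% = median of compound wells on plate and 100% = full blocker control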
PLC-gamma1 inh: PLC-gamma1 enzyme inhibitors, primary screen, biochemical, fluorescence, purified enzyme; inhibition, % at 12.2 µM; 1-phosphatidylinositol 4,5-bisphosphate phosphodiesterase gamma-1 (Homo sapiens), P19174; fluorogenic substrate; 370,000 tested, 0.84% active; AID 720700, 2013; in the data active means inhibition above about 9.5%
Target sequence (P19174 whole entry, looked up): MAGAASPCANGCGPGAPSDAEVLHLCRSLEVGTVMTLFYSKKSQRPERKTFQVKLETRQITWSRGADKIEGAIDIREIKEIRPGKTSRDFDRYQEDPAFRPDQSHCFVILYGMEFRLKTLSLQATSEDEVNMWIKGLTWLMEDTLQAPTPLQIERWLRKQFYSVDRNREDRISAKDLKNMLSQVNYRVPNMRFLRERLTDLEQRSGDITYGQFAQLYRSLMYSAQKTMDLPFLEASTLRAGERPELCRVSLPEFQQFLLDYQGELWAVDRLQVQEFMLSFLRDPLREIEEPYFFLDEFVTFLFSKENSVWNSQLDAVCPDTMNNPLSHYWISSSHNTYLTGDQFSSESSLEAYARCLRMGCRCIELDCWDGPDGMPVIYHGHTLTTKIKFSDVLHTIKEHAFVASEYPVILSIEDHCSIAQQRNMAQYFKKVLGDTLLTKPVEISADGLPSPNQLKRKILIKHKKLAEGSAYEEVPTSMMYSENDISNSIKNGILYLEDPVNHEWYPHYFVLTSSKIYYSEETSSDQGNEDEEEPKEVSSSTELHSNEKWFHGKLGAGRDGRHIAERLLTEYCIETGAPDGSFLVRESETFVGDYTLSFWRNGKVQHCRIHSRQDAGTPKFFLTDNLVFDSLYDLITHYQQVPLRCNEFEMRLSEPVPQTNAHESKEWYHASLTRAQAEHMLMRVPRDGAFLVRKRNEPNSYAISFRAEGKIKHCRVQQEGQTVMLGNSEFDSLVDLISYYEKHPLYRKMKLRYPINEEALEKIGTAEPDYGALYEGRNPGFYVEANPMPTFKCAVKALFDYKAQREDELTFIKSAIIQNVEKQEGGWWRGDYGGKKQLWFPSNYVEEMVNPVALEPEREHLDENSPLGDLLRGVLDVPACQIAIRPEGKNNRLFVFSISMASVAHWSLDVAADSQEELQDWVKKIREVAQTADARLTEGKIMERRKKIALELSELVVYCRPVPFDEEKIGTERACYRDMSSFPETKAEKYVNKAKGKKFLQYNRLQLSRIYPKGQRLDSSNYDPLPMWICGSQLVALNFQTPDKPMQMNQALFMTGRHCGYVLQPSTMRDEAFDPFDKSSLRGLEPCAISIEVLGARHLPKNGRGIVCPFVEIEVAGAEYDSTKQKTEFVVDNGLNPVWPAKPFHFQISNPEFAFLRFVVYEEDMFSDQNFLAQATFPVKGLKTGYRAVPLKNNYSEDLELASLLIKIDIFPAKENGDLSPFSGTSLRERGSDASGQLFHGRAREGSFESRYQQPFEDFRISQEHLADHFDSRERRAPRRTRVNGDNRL
LEDGF integ inh: blockers of LEDGF/p75-dependent integrase strand transfer – biochemical, TR-FRET, high throughput, primary screen; HIV-1 integrase (with human LEDGF/p75); TR-FRET IN-LEDGF/p75 DNA integration, Eu/Cy5; inhibition, % at 3.7 µM; 370,000 tested, 0.64% active;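 active means inhibition above the screen-wide mean plus 3 SD, cut at about 13% in these data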;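 further: signal is the Cy5 over europium emission ratio at 671 and 618 nm; 0% = plate median of compound wells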
IN multimer act: HIV-1 IN multimer formation enhancers, counter-screen for LEDGF/p75 integration inhibitor project, biochemical, TR-FRET; activation, % at 7.7 µM; shares compounds with LEDGF integ inh; 2,000 tested, 17% active; TR-FRET HIV-1 integrase multimerization; in the data active means activation above about 8.9%
TRFRET interf: TR-FRET optical interference artefacts, confirmation, artefact control for LEDGF/p75-dependent integration inhibitor project, biochemical, HIV-1 IN multimerization; shares compounds with LEDGF integ inh; TR-FRET optical interference counterscreen; inhibition, % at 7.7 µM; 2,000 tested, under 10 active; AID 1053135, 2014;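 active means inhibition above the mean over all tested compounds plus 3 SD, which no compound reached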;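 further: 0% = integrase with antibodies and DMSO and 100% = antibodies without integrase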
IN-LEDGF confirm: inhibitors of HIV-1 IN-LEDGF/p75 DNA integration, confirmation, biochemical, TR-FRET; TR-FRET LEDGF/p75-dependent HIV-1 integration; 2,000 tested, 36% active; inhibition, % at 3.7 µM; shares compounds with LEDGF integ inh; in the data active means inhibition above about 14%
Starred values were filed as active, the others as inactive. Sampled rows, rich in hits. Any-hit rate of the full collection: about 2.4%.

Screening CC(=O)OC[C@]12CC[C@H]3[C@@](C)(CC[C@H]4C(C)(C)CCC[C@]34C)[C@@H]1CC(C1=CC(=O)OC1O)O2 (stereo partly drawn) returned UHRF1 MBD2 ctr 4.1, MBD2 DNA inh 4.6, PLCb3 inh 1.6, PLC-gamma1 inh 6.0, LEDGF integ inh 20.4*, IN multimer act -2.5, TRFRET interf 12.7 and IN-LEDGF confirm 63.0*.
`Nc1cc(-c2ccc(Cl)cc2)nn1S(=O)(=O)c1cccc2nsnc12` gave UHRF1 MBD2 ctr -0.3, MBD2 DNA inh 1.3, PLCb3 inh 5.0, PLC-gamma1 inh 1.6 and LEDGF integ inh 0.3.
Cc1nc(NCCCn2ccnc2)c2ccccc2n1 was read as UHRF1 MBD2 ctr 2.2, MBD2 DNA inh -5.7, PLCb3 inh -3.2, PLC-gamma1 inh -1.9, LEDGF integ inh 71.2*, IN multimer act -0.6, TRFRET interf 3.3 and IN-LEDGF confirm -0.1.
Screening COc1cccc(CNC(=O)C2CCCN(S(=O)(=O)c3c(C)noc3/C=C/N(C)C)C2)c1 (stereo not drawn) returned UHRF1 MBD2 ctr 3.1, MBD2 DNA inh 0.1, PLCb3 inh -23.2, PLC-gamma1 inh -7.8 and LEDGF integ inh 8.9.
Screening Cc1ccc(-c2cc(C(=O)N=Nc3c(O)[nH]c4ccccc34)[nH]n2)cc1C returned UHRF1 MBD2 ctr -0.6, MBD2 DNA inh -1.9, PLCb3 inh 3.1, PLC-gamma1 inh 1.7 and LEDGF integ inh 1.1.
Screening O=C(O)CSc1cc(NS(=O)(=O)c2ccc(Br)cc2)c2ccccc2c1O returned UHRF1 MBD2 ctr -5.6, MBD2 DNA inh -9.3, PLCb3 inh -18.3, PLC-gamma1 inh -1.3, LEDGF integ inh 24.5*, IN multimer act 0.7, TRFRET interf -2.3 and IN-LEDGF confirm 50.7*.
For COc1cccc(/C=N/N2CCN(C)CC2)c1 the results were UHRF1 MBD2 ctr -1.2, MBD2 DNA inh -2.7, PLCb3 inh -1.6, PLC-gamma1 inh 0.5 and LEDGF integ inh 1.3.
For COC(=O)C1CN(Cc2ccc(F)cc2)CCS(=O)(=O)N1Cc1ccc(OC)cc1 (stereo not drawn) the results were UHRF1 MBD2 ctr 3.0, MBD2 DNA inh 0.6, PLCb3 inh -4.5, PLC-gamma1 inh 1.8 and LEDGF integ inh -1.4.
Screening CCCC[C@@H]1C(=O)N2N=Cc3cscc3[C@H]2N2N=Cc3cscc3[C@@H]12 returned UHRF1 MBD2 ctr 0.5, MBD2 DNA inh -0.8, PLCb3 inh -3.6, PLC-gamma1 inh -1.4 and LEDGF integ inh -0.6.
Cc1nc(SCC#N)c2c3c(sc2n1)CCC3 was read as UHRF1 MBD2 ctr 0.1, MBD2 DNA inh -1.6, PLCb3 inh 1.9, PLC-gamma1 inh -0.1 and LEDGF integ inh -1.4.
`COCCN1C(=O)N[C@@H](c2cccc(F)c2)C(C(=O)OC)=C1C` gave UHRF1 MBD2 ctr -3.1, MBD2 DNA inh -2.1, PLCb3 inh -0.5, PLC-gamma1 inh -6.7, LEDGF integ inh 28.8*, IN multimer act 1.4, TRFRET interf -7.0 and IN-LEDGF confirm -4.5.
For COC(=O)c1ccc2nc(-c3ccc(OC)c(OC)c3)c(Cc3ccsc3)n2c1 the results were UHRF1 MBD2 ctr 18.8, MBD2 DNA inh 8.5, PLCb3 inh -28.1, PLC-gamma1 inh -23.2 and LEDGF integ inh 6.4.
`CCC(C)[C@H](NC(=O)[C@@H]1Cc2ccccc2CN1)C(=O)NCc1ccc(OC)cc1` (stereo partly drawn) gave UHRF1 MBD2 ctr -0.8, MBD2 DNA inh 2.4, PLCb3 inh 6.1, PLC-gamma1 inh 4.0 and LEDGF integ inh 1.1.
For Cc1ccc(NC(=O)CNC(=O)N2CC(=O)Nc3ccccc32)cc1F the results were UHRF1 MBD2 ctr 4.0, MBD2 DNA inh 2.1, PLCb3 inh -7.1, PLC-gamma1 inh -0.8 and LEDGF integ inh -0.5.
COc1cc2c(cc1OC)C(C1(O)CCCCC1)NCC2 (stereo not drawn) was read as UHRF1 MBD2 ctr -2.1, MBD2 DNA inh -4.0, PLCb3 inh -189.2, PLC-gamma1 inh -113.6, LEDGF integ inh 14.2*, IN multimer act 0.8, TRFRET interf -2.8 and IN-LEDGF confirm -11.8.
`CCOC(=O)/C(C#N)=C/c1ccc(OC(=O)c2ccccn2)cc1` gave UHRF1 MBD2 ctr -6.3, MBD2 DNA inh -5.2, PLCb3 inh -0.2, PLC-gamma1 inh 0.9 and LEDGF integ inh -1.1.
CN(C)CC(=O)N[C@@H]1C=C[C@@H](CC(=O)NCCN2CCCCC2)O[C@@H]1CO was read as UHRF1 MBD2 ctr 0.0, MBD2 DNA inh -2.3, PLCb3 inh 2.1, PLC-gamma1 inh -0.1, LEDGF integ inh 27.9*, IN multimer act -1.3, TRFRET interf 6.6 and IN-LEDGF confirm -4.5.
Screening Nc1ccc(C(=O)C(=O)c2ccccc2)cc1 returned UHRF1 MBD2 ctr -1.4, MBD2 DNA inh -5.4, PLCb3 inh -3.9, PLC-gamma1 inh 4.6 and LEDGF integ inh 5.3.
For CC1=CC(=O)C=CC1=Nc1ccc(N(C)C)cc1 the results were UHRF1 MBD2 ctr 1.0, MBD2 DNA inh -7.7, PLCb3 inh -19.8, PLC-gamma1 inh -3.8, LEDGF integ inh 27.0*, IN multimer act 5.3, TRFRET interf -19.0 and IN-LEDGF confirm 2.3.
`CC(=O)Nc1cccc(-c2cc(C(C)=O)c3n(c2=O)CCC3)c1` gave UHRF1 MBD2 ctr -1.5, MBD2 DNA inh 0.2, PLCb3 inh -0.5, PLC-gamma1 inh 0.4 and LEDGF integ inh -1.1.
Nc1ccc(CC(N)c2csc(Nc3cc(Oc4ccccc4)ncn3)n2)cc1 (stereo not drawn) was read as UHRF1 MBD2 ctr 3.0, MBD2 DNA inh 5.4, PLCb3 inh 1.1, PLC-gamma1 inh 0.0 and LEDGF integ inh -2.3.
For Cc1ccc(NC(=O)CSc2ccc3nnc(CCNC(=O)c4ccccc4)n3n2)c(C)c1 the results were UHRF1 MBD2 ctr -0.5, MBD2 DNA inh -6.4, PLCb3 inh 2.8, PLC-gamma1 inh 3.1, LEDGF integ inh 43.4*, IN multimer act 0.5, TRFRET interf -2.5 and IN-LEDGF confirm -4.0.
For O=C(NCCC1=CCCCC1)C1CCN(S(=O)(=O)c2ccccc2[N+](=O)[O-])CC1 the results were UHRF1 MBD2 ctr 0.9, MBD2 DNA inh -1.4, PLCb3 inh 1.7, PLC-gamma1 inh 2.5 and LEDGF integ inh 0.5.
